# From PubChem BioAssay
# A number with no mark means an inactive call.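 How the source made its calls: active means luciferase signal above three times the same-plate solvent-only control wells; inactive means the rest.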
# Biological target: Mitogen-activated protein kinase 7 (Homo sapiens) (UniProt Q13164)
# Assay: ERK5 transactivation activators in reporter cells, primary screen, cell-based, HTS (AID 1508626);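 further: luciferase driven by Gal4-ERK5 fusion binding five Gal4 sites before minimal TATA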
# Details: HeLa Gal4-ERK5 transactivation, 18 h, at 5 µM, stronger effect = higher value
# Sequence of Mitogen-activated protein kinase 7 (Homo sapiens) (Q13164 whole entry, looked up, the tested form may be a part): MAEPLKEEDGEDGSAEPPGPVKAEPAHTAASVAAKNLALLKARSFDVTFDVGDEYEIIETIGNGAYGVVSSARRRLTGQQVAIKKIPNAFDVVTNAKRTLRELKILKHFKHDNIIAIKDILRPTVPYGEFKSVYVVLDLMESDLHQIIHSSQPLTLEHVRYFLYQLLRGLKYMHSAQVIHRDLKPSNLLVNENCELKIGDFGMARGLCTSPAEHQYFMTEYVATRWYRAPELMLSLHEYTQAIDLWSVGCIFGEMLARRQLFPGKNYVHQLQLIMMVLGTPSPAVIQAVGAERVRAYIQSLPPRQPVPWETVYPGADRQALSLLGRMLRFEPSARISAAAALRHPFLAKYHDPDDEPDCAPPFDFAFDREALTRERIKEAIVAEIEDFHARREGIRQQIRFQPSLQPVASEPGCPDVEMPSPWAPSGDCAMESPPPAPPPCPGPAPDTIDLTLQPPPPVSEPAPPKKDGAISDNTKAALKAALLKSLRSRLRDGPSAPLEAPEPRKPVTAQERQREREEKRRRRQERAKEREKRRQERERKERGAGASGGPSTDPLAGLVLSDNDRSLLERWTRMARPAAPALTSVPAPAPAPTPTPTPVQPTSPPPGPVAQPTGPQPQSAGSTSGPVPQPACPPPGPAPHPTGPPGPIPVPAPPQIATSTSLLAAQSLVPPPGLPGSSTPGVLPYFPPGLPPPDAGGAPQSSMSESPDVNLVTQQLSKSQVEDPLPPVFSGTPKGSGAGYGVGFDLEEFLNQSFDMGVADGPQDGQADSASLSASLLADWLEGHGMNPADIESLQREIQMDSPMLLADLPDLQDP
row,Compound,luciferase signal [AU]
1,CC(C)=CCC[C@]1(C)C=Cc2c(O)c3c(c(CC=C(C)C)c2O1)O[C@]12C(=C[C@@H]4C[C@H]1C(C)(C)O[C@@]2(C/C=C(/C)C(=O)O)C4=O)C3=O,72
2,O=C1CCCC2C3CC(CN12)C1CCCCN1C3 (stereo not given),60
3,O=C(O)COc1cc(Cl)c(Cl)cc1Cl,60
4,COP(=S)(OC)SCn1nnc2ccccc2c1=O,64
5,C[C@H]1O[C@@H](O[C@H]2[C@@H](O)C[C@H](O[C@H]3[C@@H](O)C[C@H](O[C@H]4CC[C@@]5(C)[C@H](CC[C@@H]6[C@@H]5CC[C@]5(C)[C@@H](C7=CC(=O)OC7)[C@@H](O)C[C@]65O)C4)O[C@@H]3C)O[C@@H]2C)C[C@H](O)[C@@H]1O,16
6,Cc1c(O)c(O)cc2c1CC=C1[C@@]2(C)CC[C@@]2(C)[C@@H]3C[C@](C)(C(=O)O)CC[C@]3(C)CC[C@]12C,128
7,CC1(C)C(=O)C=C[C@]2(C)[C@H]3CC[C@@]4(C)[C@H](c5ccoc5)OC(=O)[C@H]5O[C@]54[C@]3(C)[C@H](O)C[C@@H]12,16
8,CO[C@H]1C[C@H](O[C@H]2CC[C@@]3(C)[C@H](CC[C@@H]4[C@@H]3CC[C@]3(C)[C@@H](C5=CC(=O)OC5)[C@@H](OC(C)=O)C[C@]43O)C2)O[C@@H](C)[C@@H]1O,32
9,CC1CC(Cl)CCC1C(=O)OC(C)(C)C (stereo not given),40
10,C[C@@H](CO)NC(=O)[C@@H]1C=C2c3cccc4[nH]cc(c34)C[C@H]2N(C)C1,20
11,CC1(C)C(=O)C=C[C@@]2(C)C1=C(O)C(=O)[C@]1(C)[C@@H]2CC[C@@]2(C)[C@H](c3ccoc3)C[C@H]3O[C@]321,12
12,COC[C@]12CN(C=O)C3[C@@H]4C(OC)C1[C@]3(C1CC3(O)C(OC)C(O)C4(OC(C)=O)C1C3OC(=O)c1ccccc1)[C@@H](OC)C[C@H]2O (stereo not given in full),148
13,COP(=S)(OC)Oc1ccc([N+](=O)[O-])cc1,72
14,C[C@@H]1CC[C@@]2(NC1)O[C@H]1C[C@H]3[C@@H]4CC=C5C[C@@H](O)CC[C@]5(C)[C@H]4CC[C@]3(C)[C@H]1[C@@H]2C,48
15,COc1cc2c(cc1O)C[C@H]1c3c(cc(O)c(OC)c3-2)CCN1C,56
16,CNC(=O)Oc1cccc2c1OC(C)(C)C2,44
17,C/C=C(\C)C(=O)O[C@H]1C[C@@H](OC(C)=O)[C@@]2(C(=O)OC)CO[C@H]3[C@@H](O)[C@@](C)([C@]45O[C@@]4(C)[C@H]4C[C@@H]5O[C@@H]5OC=C[C@@]54O)[C@H]4[C@]1(CO[C@]4(O)C(=O)OC)[C@@H]32,12
18,CC[C@@H](C)C(=O)O[C@H]1[C@H](O)[C@H]2[C@@H](CN3C[C@@H](C)CC[C@H]3[C@@]2(C)O)[C@@H]2C[C@]34O[C@]5(O)[C@@H](OC(=O)[C@@](C)(O)CC)CC[C@@]3(C)[C@@H]5[C@@H](OC(C)=O)[C@@H](OC(C)=O)[C@H]4[C@@]21O,108
19,CC(=O)O[C@@H]1C[C@H]2C(C)(C)C(=O)C=C[C@]2(C)[C@H]2CC[C@]3(C)C(=CC(=O)O[C@H]3c3ccoc3)[C@@]21C,44
20,CC(=O)[O-].CC(=O)[O-].[Cd+2],740
21,O=C(O)CNCP(=O)(O)O,40
22,COC(=O)[C@]1(C)CC[C@]2(C)CC[C@]3(C)C4=CCc5c(cc(O)c(O)c5C)[C@]4(C)CC[C@@]3(C)[C@@H]2C1,20
23,C[C@@H]1[C@H](O)[C@@H](C)/C=C/C=C/CC/C=C/C=C/C=C/C=C/C(O[C@H]2O[C@H](C)[C@@H](O)[C@H](N)[C@@H]2O)CC2O[C@](O)(CC(O)C(O)CCC(O)CC(O)CC(O)CC(=O)O[C@H]1C)CC(O)C2C(=O)O (stereo not given in full),56
24,COC(=O)COc1cc(Cl)c(Cl)cc1Cl,92
25,C[C@H]1CC[C@]2(NC1)O[C@H]1C[C@H]3[C@@H]4CC[C@H]5C[C@@H](O)CC[C@]5(C)[C@H]4CC[C@]3(C)[C@H]1[C@@H]2C,104
